From ChEMBL document CHEMBL3988442, “University of Dundee, Small-Polar-MMV Screening Library” (2021) come the findings set out here.

What all share (design): scale not given: direction of the effect not stated beside the values
In assay [1] the target is Protein translocase subunit SecA (Escherichia coli (strain K12)) (UniProt P10408). Briefly: Assay to Identify E. coli SecA ATPase Inhibitors. In kind it is functional. Particulars: 30 µM.
Assay [2] has as its target T1, Ubiquitin-activating enzyme e1, putative (Leishmania donovani (strain BPK282A1)) (UniProt E9BSI1).
T1 sequence (whole entry): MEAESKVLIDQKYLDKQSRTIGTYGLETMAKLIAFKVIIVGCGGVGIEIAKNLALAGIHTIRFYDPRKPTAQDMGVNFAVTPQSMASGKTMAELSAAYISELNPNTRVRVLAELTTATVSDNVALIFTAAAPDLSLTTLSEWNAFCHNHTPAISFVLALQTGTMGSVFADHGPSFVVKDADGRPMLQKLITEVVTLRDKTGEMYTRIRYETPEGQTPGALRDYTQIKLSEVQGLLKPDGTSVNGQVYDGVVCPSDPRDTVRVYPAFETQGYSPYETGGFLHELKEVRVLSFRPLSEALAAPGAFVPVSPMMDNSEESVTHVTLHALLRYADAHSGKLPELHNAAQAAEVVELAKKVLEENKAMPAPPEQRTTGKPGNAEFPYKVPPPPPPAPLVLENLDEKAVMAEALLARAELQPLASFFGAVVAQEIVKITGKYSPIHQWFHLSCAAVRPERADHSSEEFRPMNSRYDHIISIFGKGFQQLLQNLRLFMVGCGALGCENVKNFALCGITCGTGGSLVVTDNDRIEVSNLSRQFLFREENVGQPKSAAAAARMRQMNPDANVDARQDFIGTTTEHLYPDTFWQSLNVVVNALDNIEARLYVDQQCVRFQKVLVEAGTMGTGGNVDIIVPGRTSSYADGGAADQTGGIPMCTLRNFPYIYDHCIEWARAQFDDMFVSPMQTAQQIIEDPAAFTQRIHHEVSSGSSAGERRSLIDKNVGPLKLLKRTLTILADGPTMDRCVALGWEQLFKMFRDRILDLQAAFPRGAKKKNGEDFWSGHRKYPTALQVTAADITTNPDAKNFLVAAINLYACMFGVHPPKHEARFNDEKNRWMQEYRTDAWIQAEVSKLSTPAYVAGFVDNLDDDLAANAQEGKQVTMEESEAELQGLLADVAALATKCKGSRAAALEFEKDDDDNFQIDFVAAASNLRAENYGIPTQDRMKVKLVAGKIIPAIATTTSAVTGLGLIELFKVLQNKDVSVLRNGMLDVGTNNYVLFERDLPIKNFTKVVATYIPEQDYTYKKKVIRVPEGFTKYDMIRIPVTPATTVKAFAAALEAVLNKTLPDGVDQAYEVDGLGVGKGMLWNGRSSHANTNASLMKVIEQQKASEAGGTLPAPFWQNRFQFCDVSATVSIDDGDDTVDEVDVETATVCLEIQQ
Kind of assay: Leishmania donovani Ubiquitin Activating Enzyme (LdE1). The settings on record: 30 µM. In kind it is functional.

For assay [3], the target named is AMP-activated protein kinase, AMPK (Homo sapiens) (UniProt P54646+O43741+P54619+Q9UGJ0+Q9Y478+Q13131+Q9UGI9). Kind of assay: AMP-dependent Kinase enzyme assay. An in vitro enzyme assay that detects ADP turnover that is directly proportional to AMPK activity. This uses naive AMPK that is activated during the assay with MK-8722. The format is functional. Particulars: 30 µM.

Assay [4] addresses Sialic acid-binding Ig-like lectin 9 (Homo sapiens) (UniProt Q9Y336). Kind of assay: Hs-Siglec9 ALPHAscreen SOP 20170721. The settings on record: 10 µM.
For the next assay, the system named is Trypanosoma cruzi. Briefly: Trypanosoma cruzi phosphomannomutase and mannose-1-phosphate guanylyltransferase assay. The format is functional. The settings on record: 10 µM.
The target in assay [5] is T2, Arginase-2, mitochondrial (Homo sapiens) (UniProt P78540).
T2 sequence (whole entry): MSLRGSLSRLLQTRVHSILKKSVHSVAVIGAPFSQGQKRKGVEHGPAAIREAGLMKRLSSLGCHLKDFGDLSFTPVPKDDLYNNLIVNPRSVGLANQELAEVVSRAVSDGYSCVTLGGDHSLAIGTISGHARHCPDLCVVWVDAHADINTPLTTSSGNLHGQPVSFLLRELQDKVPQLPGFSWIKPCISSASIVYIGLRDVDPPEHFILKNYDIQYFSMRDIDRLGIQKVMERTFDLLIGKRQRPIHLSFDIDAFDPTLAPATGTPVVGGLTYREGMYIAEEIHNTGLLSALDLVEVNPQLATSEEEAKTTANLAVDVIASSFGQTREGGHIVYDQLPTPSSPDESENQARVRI
Briefly: in vitro enzyme assay to detect the production of urea directly proportional to the activity of Arginase II. Further: in the data most compounds retested in dose-response had high values. In kind it is functional. Particulars: 33.3 µM.

For assay [6], the target named is T3, Proteasome subunit beta (Trypanosoma cruzi) (UniProt O96673).
T3 sequence (whole entry): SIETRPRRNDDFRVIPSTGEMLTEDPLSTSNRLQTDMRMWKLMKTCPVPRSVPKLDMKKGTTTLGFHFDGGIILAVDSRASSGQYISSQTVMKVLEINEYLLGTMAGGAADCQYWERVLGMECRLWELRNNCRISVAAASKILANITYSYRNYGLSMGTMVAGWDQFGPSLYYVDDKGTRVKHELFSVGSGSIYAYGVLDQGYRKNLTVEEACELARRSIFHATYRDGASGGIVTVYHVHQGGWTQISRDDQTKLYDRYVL
Briefly: Trypanosoma cruzi proteasome chymotrypsin-like activity (TcProtChymo) assay. Further: in the data most compounds retested in dose-response had high values. The format is functional. Particulars: 9.37 µM.

The species named for a further assay is Homo sapiens. Kind of assay: To identify inhibition of the IFN signalling (Jak-Stat) pathway via expression of an eGFP reporter gene under the control of an IFN-stimulated response element (ISRE) containing MxA promoter. Particulars: 30 µM. The format is functional. In general terms: A reporter such as luciferase makes a cellular process visible.
Assay [7] has as its target T4, Tyrosyl-tRNA synthetase, putative (Trypanosoma cruzi (strain CL Brener)) (UniProt Q4DSP6).
T4 sequence (whole entry): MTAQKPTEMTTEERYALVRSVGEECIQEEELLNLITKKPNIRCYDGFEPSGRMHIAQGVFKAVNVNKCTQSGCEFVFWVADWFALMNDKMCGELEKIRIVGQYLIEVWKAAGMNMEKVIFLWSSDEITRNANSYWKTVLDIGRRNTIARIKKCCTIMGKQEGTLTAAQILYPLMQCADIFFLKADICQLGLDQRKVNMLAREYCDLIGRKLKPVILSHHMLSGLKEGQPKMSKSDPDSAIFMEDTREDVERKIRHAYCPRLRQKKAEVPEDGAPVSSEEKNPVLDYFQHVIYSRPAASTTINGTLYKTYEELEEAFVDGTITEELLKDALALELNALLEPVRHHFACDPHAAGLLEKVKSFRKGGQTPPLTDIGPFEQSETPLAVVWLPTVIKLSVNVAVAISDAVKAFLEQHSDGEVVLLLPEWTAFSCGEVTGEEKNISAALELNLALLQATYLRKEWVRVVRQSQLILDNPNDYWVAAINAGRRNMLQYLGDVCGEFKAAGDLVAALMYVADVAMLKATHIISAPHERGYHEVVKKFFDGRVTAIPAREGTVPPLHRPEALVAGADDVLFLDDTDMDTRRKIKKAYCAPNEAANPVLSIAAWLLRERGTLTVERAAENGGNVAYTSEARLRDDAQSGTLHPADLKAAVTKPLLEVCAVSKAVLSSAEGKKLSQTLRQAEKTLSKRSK
Briefly: Trypanosoma cruzi tyrosyl tRNA synthetase (TcYRS) _High Tyrosine SOP. Further: in the data most compounds retested in dose-response had high values. The format is functional. The settings on record: 30 µM.

Assay [8] deals with T4, Tyrosyl-tRNA synthetase, putative (Trypanosoma cruzi (strain CL Brener)). Kind of assay: Trypanosoma cruzi tyrosyl tRNA synthetase (TcYRS) SOP. In kind it is functional. Particulars: 30 µM.
The target of assay [9] is Chromo domain-containing protein 1 (Saccharomyces cerevisiae (strain ATCC 204508 / S288c) (Baker's yeast)) (UniProt P32657). Briefly: ScCHD-1 Enzyme Inhibition Assay. Further: in the data most compounds retested in dose-response had high values. In kind it is functional. The settings on record: 30 µM.

For part of these data: Measured potencies and affinities stand elsewhere.

Protein translocase subunit SecA (Escherichia coli (strain K12)), sequence (P10408 whole entry): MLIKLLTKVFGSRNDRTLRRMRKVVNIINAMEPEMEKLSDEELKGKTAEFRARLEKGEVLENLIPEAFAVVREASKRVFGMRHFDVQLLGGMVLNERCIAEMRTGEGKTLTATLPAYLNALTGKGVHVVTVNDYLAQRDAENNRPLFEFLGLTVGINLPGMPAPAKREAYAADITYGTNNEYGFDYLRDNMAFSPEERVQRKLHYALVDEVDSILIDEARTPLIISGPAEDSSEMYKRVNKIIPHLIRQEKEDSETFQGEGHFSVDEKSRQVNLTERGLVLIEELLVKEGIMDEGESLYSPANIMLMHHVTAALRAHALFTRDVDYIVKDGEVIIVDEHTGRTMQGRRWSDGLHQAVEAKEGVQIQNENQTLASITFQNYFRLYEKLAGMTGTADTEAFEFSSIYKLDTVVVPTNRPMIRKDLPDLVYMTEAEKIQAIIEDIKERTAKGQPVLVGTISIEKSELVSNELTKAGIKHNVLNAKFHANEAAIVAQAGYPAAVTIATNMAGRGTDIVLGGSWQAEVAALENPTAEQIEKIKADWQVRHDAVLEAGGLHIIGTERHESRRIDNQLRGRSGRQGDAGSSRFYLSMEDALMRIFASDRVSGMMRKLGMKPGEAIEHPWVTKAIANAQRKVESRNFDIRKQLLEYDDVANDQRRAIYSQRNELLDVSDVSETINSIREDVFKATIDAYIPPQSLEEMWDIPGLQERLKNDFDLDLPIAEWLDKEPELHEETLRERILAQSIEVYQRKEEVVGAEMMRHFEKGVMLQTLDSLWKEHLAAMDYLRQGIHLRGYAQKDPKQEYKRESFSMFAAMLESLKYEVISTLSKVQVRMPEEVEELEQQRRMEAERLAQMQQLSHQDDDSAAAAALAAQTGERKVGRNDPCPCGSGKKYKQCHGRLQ
Chromo domain-containing protein 1 (Saccharomyces cerevisiae (strain ATCC 204508 / S288c) (Baker's yeast)), sequence (P32657 whole entry, the tested form may be a part): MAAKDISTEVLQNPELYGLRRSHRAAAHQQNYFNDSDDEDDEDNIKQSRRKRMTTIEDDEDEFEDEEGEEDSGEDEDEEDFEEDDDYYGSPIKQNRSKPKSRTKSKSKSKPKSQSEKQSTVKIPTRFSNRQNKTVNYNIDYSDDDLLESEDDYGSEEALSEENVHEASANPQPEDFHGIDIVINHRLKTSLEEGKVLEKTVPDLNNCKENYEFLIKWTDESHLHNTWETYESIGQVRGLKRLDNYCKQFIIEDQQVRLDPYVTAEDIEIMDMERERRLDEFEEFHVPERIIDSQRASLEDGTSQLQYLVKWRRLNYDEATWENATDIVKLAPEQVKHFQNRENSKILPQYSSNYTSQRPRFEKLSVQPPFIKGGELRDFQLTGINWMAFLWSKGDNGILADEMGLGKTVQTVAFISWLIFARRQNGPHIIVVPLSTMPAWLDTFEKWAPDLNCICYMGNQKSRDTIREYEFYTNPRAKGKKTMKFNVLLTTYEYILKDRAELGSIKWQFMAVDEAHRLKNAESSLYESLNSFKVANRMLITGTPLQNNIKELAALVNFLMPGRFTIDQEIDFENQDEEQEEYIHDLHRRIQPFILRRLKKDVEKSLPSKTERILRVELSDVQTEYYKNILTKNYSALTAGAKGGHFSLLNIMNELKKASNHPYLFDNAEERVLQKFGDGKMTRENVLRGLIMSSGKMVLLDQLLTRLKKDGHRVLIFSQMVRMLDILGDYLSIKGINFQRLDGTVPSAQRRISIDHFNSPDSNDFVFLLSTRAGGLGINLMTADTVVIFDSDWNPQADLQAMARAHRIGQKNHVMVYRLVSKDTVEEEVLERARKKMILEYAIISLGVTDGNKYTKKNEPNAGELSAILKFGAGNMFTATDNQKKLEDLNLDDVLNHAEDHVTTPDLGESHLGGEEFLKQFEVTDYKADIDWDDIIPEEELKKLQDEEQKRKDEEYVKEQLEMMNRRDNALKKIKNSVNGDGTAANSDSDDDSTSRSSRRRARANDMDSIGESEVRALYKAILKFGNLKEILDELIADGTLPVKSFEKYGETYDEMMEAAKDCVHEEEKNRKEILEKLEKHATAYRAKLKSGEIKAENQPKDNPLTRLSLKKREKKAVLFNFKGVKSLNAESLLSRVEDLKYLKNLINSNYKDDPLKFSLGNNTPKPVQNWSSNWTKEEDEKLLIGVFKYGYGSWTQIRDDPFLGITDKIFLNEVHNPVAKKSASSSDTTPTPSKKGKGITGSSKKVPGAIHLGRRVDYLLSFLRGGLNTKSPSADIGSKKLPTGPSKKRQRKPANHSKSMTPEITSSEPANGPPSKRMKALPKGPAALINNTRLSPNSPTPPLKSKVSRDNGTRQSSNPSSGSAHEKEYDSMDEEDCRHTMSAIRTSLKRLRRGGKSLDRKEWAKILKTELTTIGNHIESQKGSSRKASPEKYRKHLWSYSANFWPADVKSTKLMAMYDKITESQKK
Sialic acid-binding Ig-like lectin 9 (Homo sapiens), sequence (Q9Y336 whole entry): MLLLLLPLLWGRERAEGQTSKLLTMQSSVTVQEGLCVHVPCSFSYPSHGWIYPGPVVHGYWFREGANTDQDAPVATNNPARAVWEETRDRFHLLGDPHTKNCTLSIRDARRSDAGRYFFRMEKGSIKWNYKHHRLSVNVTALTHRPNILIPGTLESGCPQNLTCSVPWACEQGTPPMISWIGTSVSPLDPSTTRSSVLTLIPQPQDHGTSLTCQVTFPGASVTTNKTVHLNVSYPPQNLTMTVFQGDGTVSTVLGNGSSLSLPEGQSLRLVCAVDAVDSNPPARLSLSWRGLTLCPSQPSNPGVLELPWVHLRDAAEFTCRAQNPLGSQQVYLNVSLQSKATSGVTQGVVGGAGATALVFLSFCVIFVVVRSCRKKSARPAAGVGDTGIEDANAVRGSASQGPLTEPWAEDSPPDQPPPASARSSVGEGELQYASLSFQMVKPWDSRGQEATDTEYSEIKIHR

`Fc1cccc(-n2ccc(CN3CCCCC3Cn3cncn3)n2)c1` (centres undefined): the Percent Effect in assay [1] is -3.79%; in [2], -7.59%; in [3], 0.842%; in assay [4] it was 2.62%; with Trypanosoma cruzi it was -2.74%; in assay [5] it was -1.14%. Further, the Percent Effect in [6] is -2.21%; in the assay listed under Homo sapiens, 17%; in [7], -2.46%; in [8] it was -8.86%; in assay [9], 2.75%.

With `O=C1N(Cc2ccccc2F)CCCC12CCN(C1CCSCC1)C2` (centres undefined), the Percent Effect in assay [1] is -1.79%; in assay [2], -8%; in [3], -0.682%; in [4], 0.979%; with Trypanosoma cruzi, -1.46%; in assay [5], 3.65%. Further, the Percent Effect was 8.37% in assay [6]; -10.4% in the assay listed under Homo sapiens; 8.2% in assay [7]; 8.64% in assay [8]; 0.67% in assay [9].

Regarding `Cc1nc(C)n(C2CCCN(C(=O)c3sccc3C3CC3)C2)n1` (centres undefined), the Percent Effect was -1.6% in assay [1]; 2.53% in assay [2]; -0.568% in assay [3]; -3.81% in assay [4]; -5% with Trypanosoma cruzi; 1.9% in assay [5]. Moreover, the Percent Effect in [6] was 0.409%; in the assay filed under Homo sapiens, 22.4%; in assay [7], -2.46%; in assay [8] it was -8.86%; in assay [9] it was -7.52%.

Turning to `Cc1cc(CN2CCOC(CN(C)C)C2)no1` (centres undefined), the Percent Effect was -5.93% in assay [1]; 5.41% in assay [2]; -1.25% in assay [3]; 0.559% in assay [4]; -4.92% in the assay with Trypanosoma cruzi; 1.66% in assay [5]. For the same compound, the Percent Effect was -2.15% in assay [6]; 14.9% in the assay listed under Homo sapiens; 1.98% in [7]; 1.22% in assay [8]; 6.53% in assay [9].

Regarding `Cc1csc(N2CCN(C(=O)CCNc3ncccn3)CC2)n1`, the Percent Effect in [1] is -4.07%; in assay [2], 16.2%; in [3], -2.35%; in assay [4], -1.96%; in the assay on Trypanosoma cruzi, 1.42%; in assay [5], -6.41%. The Percent Effect in assay [6] is 5.04%; in the assay filed under Homo sapiens it was 14.1%; in [7], -61.6%; in [8], 16.1%; in assay [9], -9.84%.

Consider `COc1ccccc1S(=O)(=O)N1CCC(Oc2cccnn2)CC1`, for which the Percent Effect in assay [1] is -5.78%; in [2] it was -5.48%; in assay [3] it was -9.71%; in assay [4], -3.66%; in the assay on Trypanosoma cruzi, -4.11%; in assay [5], -0.909%. Further, the Percent Effect in assay [6] was 3.9%; in the assay filed under Homo sapiens it was 16.2%; in assay [7], -1.07%; in assay [8], -2.5%; in assay [9] it was -1.62%.

Take `COc1ccc2cc(C3CN(C(=O)C4CCOCC4)CCO3)ccc2c1` (centres undefined): the Percent Effect in assay [1] was -3.12%; in [2] it was 2.7%; in assay [3], 1.82%; in assay [4], 0.48%; with Trypanosoma cruzi, 1.93%; in assay [5], 2.38%. Also, the Percent Effect in assay [6] is 9.31%; in the assay listed under Homo sapiens, -4.85%; in assay [7] it was 4.76%; in assay [8], 12.2%; in assay [9], -2.89%.

On to `Cc1occc1C(=O)Nc1ccnc(OC2CCOC2)c1` (centres undefined), for which the Percent Effect in assay [1] was -0.474%; in [2], 6.94%; in assay [3] it was -7.48%; in assay [4], 6.54%; in the assay on Trypanosoma cruzi, 4.57%; in [5], 7.95%. The Percent Effect in [6] was 14.7%; in the assay listed under Homo sapiens it was 3.88%; in [7], -2.1%; in assay [8], 2.56%; in assay [9], -2.37%.

Consider `Cc1ccc2c(c1)CN(C(=O)C1CCCCC1)C(CN(C)C)CO2` (centres undefined), for which the Percent Effect in assay [1] is -4.37%; in assay [2], 12.2%; in [3], 11.3%; in assay [4], -8.18%; with Trypanosoma cruzi, -4.54%; in assay [5], -4.41%. Moreover, the Percent Effect in [6] was 12%; in the assay filed under Homo sapiens, 8.85%; in [7], 3.23%; in [8] it was 9.09%; in assay [9] it was -13.3%.
